Screening results deposited in PubChem by The Scripps Research Institute Molecular Screening Center.
FBW7 activator: FBW7 E3 ligase activators, primary screen, biochemical, AlphaScreen, human. F-box/WD repeat-containing protein 7 (Homo sapiens), Q969H0. AlphaScreen FBW7–phospho-cyclin E peptide binding, activator screen. normalized activity (activation), % at 26.1 µM. 0.13% of 650,000 active; in the data active = normalized activity above about 1.9%;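 also: purified mutant Fbw7 with reduced substrate affinity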
TEAD-YAP block: TEAD-YAP interaction inhibition, primary screen, TEAD-YAP interaction inhibitor project, luminescence, HEK-TIYL cells; TEAD-Gal4/YAP UAS-luciferase luminescence; inhibition, % at 9.12 µM; 1.4% of 640,000 active; AID 1259422, 2018; in the data active = inhibition above about 32%;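 also: 0% = median of test compound wells and 100% = reference inhibitor wells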
MITF inh: MITF inhibitors, primary screen, biochemical, AlphaScreen, human; Microphthalmia-associated transcription factor (Homo sapiens), O75030; AlphaScreen MITF homodimerization, bead proximity signal; inhibition, % at 2.6 µM; 0.91% of 650,000 active; in the data active = inhibition above about 50%;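 also: 0% = vehicle wells with protein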
GPR151 ag: activators of human GPR151, primary screen, cell-based, PathHunter beta-arrestin, luminescence | G-protein coupled receptor 151 (Homo sapiens), Q8TDV0 | PathHunter beta-arrestin GPR151 cells | activation, % at 11.2 µM | 1% of 650,000 active; in the data active = activation above about 4.9%;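 also: 0% = median of compound wells and 100% = cells with positive control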
Target sequence (Q8TDV0 whole entry, looked up): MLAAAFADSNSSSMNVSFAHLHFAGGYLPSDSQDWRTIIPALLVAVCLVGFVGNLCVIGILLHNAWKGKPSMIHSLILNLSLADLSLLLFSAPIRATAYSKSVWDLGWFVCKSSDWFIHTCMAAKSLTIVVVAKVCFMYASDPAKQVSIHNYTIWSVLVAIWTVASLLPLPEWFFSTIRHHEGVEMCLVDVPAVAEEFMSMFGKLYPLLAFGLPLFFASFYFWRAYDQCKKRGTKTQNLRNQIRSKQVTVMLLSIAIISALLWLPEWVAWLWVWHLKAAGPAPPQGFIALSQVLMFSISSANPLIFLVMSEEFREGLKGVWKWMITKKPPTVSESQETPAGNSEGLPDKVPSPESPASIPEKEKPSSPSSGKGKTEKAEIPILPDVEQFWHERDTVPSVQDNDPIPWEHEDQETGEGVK
GPR151 conf act: GPR151 activators, triplicate retest, confirmation, cell-based, PathHunter beta-arrestin, luminescence; shares compounds with GPR151 ag; GPR151 PathHunter beta-arrestin cells, 90 min; % of EA-reagent control over plate median; activation, % at 11.2 µM; 6,700 tested, under 10 active;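 active = mean percent activation across replicates above the confirmation screen cutoff of 4.91%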
GPR119 counter: GPR119 activators in beta-arrestin cells, counter-screen for GPR151 activator project, cell-based, PathHunter beta-arrestin, luminescence, triplicate; shares compounds with GPR151 ag; 90 min; 0 = compound-well median, 100 = enzyme-acceptor control; activation, % at 11.2 µM; 0.3% of 6,700 active;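 active = mean percent activation in the counterscreen above 29.09%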;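 also: counterscreen on off-target GPR119 to flag nonselective hits from the GPR151 activator screen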
An asterisk follows results filed as active; . = not tested or not shown. Shown are actives, neighbours in structure and some others; about 3.4% of the full set was active somewhere.

SMILES	FBW7 activator	TEAD-YAP block	MITF inh	GPR151 ag	GPR151 conf act	GPR119 counter
CCOc1ccc(CN2CCN(Cc3cnc(N(C)C)s3)CC2CCO)cc1 (centres undefined)	0	-6	-5	5.7*	0	0
CCCCNC(=O)[C@@H]1Cc2ccccc2N1C(=O)C(N)CC (some centres undefined)	0	.	33	0	.	.
COc1cccc(/C=N\NC(=O)c2cc(C(C)(C)C)[nH]n2)c1O	-1	69*	22	5.8*	1	4
OCc1ccc(-c2cnc3ccc(NCc4ccc(F)cc4)nn23)cc1	0	25	7	-1	.	.
Cc1ccc([N+](=O)[O-])cc1S(=O)(=O)Nc1cccc(-c2cn3cccnc3n2)c1	0	-6	3	6.1*	0	12
Brc1cccc(OCCOCCn2ccnc2)c1	0	2	21	1	.	.
CC1=C(C(N)=O)C(c2cccc(Br)c2)n2nc(-c3ccccc3)nc2N1 (centres undefined)	0	4	11	-2	.	.
SC(COCc1ccccc1)CN1CCN(Cc2ccccc2)CC1 (centres undefined)	0	0	7	1	.	.
Cc1nc2nc(SCc3cc(=O)n4cc(Br)ccc4n3)nn2c(C)c1Cc1ccc(Cl)cc1	0	-4	0	-1	.	.
O=C(C(Cl)c1ccccc1)N1CCCCC1 (centres undefined)	0	17	-3	4	.	.
COc1ccc(C2Nn3c(C)nnc3SC2C(=O)N2CCCC2)cc1Br (centres undefined)	0	6	10	5.1*	0	-5
CS(=O)(=O)N(CC(=O)NC1CC2CCC1C2)c1ccc(F)c(Cl)c1 (centres undefined)	0	1	10	7.8*	0	-5
COC(=O)c1ccc(Cn2cnc3c(nnn3-c3cc(C)cc(C)c3)c2=O)o1	0	-3	-14	5.0*	0	1
O=C(N/N=C/c1ccc(C(=O)O)cc1)C(=O)Nc1cccc(Br)c1	0	6	1	9.3*	0	0
CCOC(=O)N1CCN(C(=O)C2CCCN(c3nn4c(=O)cc(C)nc4s3)C2)CC1 (centres undefined)	0	-1	-11	5.6*	0	-11
COc1ccccc1C1CC(c2ccc(Cl)cc2)Nc2nnnn21 (centres undefined)	0	1	8	5.2*	0	-11
Cc1cc2c(c(-c3ccc(C(N)=O)cn3)c1)OC(CNC(=O)C13CC4CC(CC(C4)C1)C3)C2 (centres undefined)	0	0	-9	7.1*	0	-3
CCOc1ccc(/C=N/NC(=O)c2cccs2)cc1	0	-40	3	-5	.	.
COc1ccc(OC)c(NC(=O)COc2cccc3ccccc23)c1	0	-14	6	0	.	.
Cc1ccnc(NS(=O)(=O)c2ccc([N+](=O)[O-])cc2)n1	0	-21	-3	7.5*	0	-13
CCOc1ccc(CCNC(=O)Cc2noc3ccccc23)cc1	0	-1	-7	1	.	.
O=C(CCc1nnc(C2(c3ccc(Cl)cc3)CCC2)o1)NCc1cccnc1	0	-1	4	4.9*	-1	-9
N#CC1=C(N)C(C#N)(C#N)C(c2ccc(O)cc2)C2CCCC=C12 (centres undefined)	0	11	-10	0	.	.
Cc1cccn2c(=O)c3cc(C(=O)N4CCc5ccccc54)sc3nc12	0	4	10	5.0*	0	6
O=C1CCCN1CCn1cnc2c(Nc3ccc4c(c3)OCO4)nc(N3CCN(Cc4ccc5c(c4)OCO5)CC3)nc21	0	8	8	5.1*	0	-7
N#Cc1cc([N+](=O)[O-])ccc1NC(=O)COC(=O)CC1CCCC1	0	1	-1	5.0*	-1	-5
